This assay has as its target Estrogen receptor (Homo sapiens) (UniProt P03372). The experiment in a line: ERα coactivator peptide binding inhibitors, primary screen, biochemical, LOPAC library, TR-FRET (AID 694).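 Also: receptor was agonist-bound with estradiol present during the assay.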 As to conditions: TR-FRET ERalpha-coactivator peptide binding, stronger effect = higher value. A general note: In TR-FRET formats the signal depends on donor and acceptor labels being close together.

Experimental findings from PubChem BioAssay AID694 (Emory University Molecular Libraries Screening Center, 2007) are described below.

Screen size: about 1,300 compounds; about 25 (2%) were called active. No rule for the calls is given here. Only a selection was taken, and actives are over-represented in it overall.

Chain of Estrogen receptor (Homo sapiens) (P03372 whole entry, looked up): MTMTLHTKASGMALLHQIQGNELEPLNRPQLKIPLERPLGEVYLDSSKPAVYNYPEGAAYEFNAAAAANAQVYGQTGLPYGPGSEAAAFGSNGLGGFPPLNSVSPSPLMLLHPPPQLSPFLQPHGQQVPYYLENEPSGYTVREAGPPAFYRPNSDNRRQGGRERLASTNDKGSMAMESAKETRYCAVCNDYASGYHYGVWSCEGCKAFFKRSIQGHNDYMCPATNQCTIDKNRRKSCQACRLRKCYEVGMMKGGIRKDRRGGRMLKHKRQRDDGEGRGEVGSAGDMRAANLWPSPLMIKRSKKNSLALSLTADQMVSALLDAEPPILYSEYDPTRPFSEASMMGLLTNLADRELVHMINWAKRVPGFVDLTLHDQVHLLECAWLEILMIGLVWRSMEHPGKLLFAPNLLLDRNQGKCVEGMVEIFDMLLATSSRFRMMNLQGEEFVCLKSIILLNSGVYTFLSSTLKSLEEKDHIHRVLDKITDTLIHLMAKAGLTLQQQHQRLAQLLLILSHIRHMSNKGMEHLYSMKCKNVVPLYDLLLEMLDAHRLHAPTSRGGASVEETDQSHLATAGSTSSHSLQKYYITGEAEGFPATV

In general, inhibition refers to the relative decrease from the control value, in per cent. In the case of `CN1C[C@@H](CS(=O)(=O)N(C)C)C[C@@H]2c3cccc4c3c(cn4C)C[C@H]21`, the inhibition is -2.14% (inactive) (at 45 µM) and -2.21% (inhibition, at 15 µM).
For `CN(N=O)c1ccc(O)c(O)c1` the same measures were 99.9% [fluorescence artefact?] (active) and 100%.
As to `CO[C@H]1CC=C2CCN3CCC4=C(CC(=O)OC4)[C@]23C1`, the inhibition is -3.26% (inactive) (at 45 µM) and 3.57% (inhibition, at 15 µM).
`CCCN(CCC)CCc1ccc(O)c(O)c1`: the inhibition reads like this: (at 45 µM) -9.9% (inactive); (inhibition, at 15 µM) 5.4%.
For `NC(Cc1cc(O)c(O)cc1O)C(=O)O` (stereo not given), the inhibition was 100% [fluorescence artefact?] (active) (at 45 µM) and 100% (inhibition, at 15 µM).
As to `CCCN(CCC)[C@@H]1CCc2ccc(O)cc2C1`, the inhibition is, setting by setting: (at 45 µM) -8.07% (inactive); (inhibition, at 15 µM) 3.7%.
Take `Fc1ccc(C(OCCN2CCN(CCCc3ccccc3)CC2)c2ccc(F)cc2)cc1`: the inhibition was -7.86% (inactive) (at 45 µM) and -2.51% (inhibition, at 15 µM).
The like results for `N[C@@H](Cn1cc(I)c(=O)[nH]c1=O)C(=O)O` were, in that order, 0.52% (inactive) and 3.65%.
Regarding `N[C@@H](CCl)C(=O)O`, the inhibition is -9.05% (inactive) (at 45 µM) and -4.18% (inhibition, at 15 µM).
For the compound `C=CCN1CCC2(C)c3cc(O)ccc3CC1C2C` (stereo not given), the inhibition (at 45 µM) was -11.9% (inactive) and the inhibition (inhibition, at 15 µM) was determined as -3.04%.
With `CC[C@@H](CO)NC(=O)[C@@H]1C=C2c3cccc4[nH]cc(c34)C[C@H]2N(C)C1`, the inhibition runs as follows: (at 45 µM) 6.08% (inactive); (inhibition, at 15 µM) 0.61%.
For `COC(=O)c1cc2c(cn1)[nH]c1ccccc12` the same measures were -2.45% (inactive) and 2.65%.
`Cc1o[nH]c(=O)c1CC(N)C(=O)O` (stereo not given): the inhibition reads like this: (at 45 µM) -4.5% (inactive); (inhibition, at 15 µM) -1.59%.
Consider `Clc1ccc(C(c2ccc(Cl)cc2)n2cc[n+](CC(OCc3ccc(Cl)cc3Cl)c3ccc(Cl)cc3Cl)c2)cc1` (stereo not given), for which the inhibition runs as follows: (at 45 µM) 59.5% [fluorescence artefact?] (active); (inhibition, at 15 µM) 52.6%.
With `O=C(O)[C@@H]1CCN1`, the inhibition was -15.6% (inactive) (at 45 µM) and -3.72% (inhibition, at 15 µM).
For `C[C@@H]1O[C@H](C[N+](C)(C)C)CS1` the same measures were -6.11% (inactive) and 5.81%.
For the compound `CCCN(CCC)C1CCc2ccc(O)cc2C1` (stereo not given), the inhibition by setting is: (at 45 µM) -3.18% (inactive); (inhibition, at 15 µM) 3.52%.
For the compound `CN(N=O)c1cc(O)ccc1O`, the inhibition runs as follows: (at 45 µM) 98.6% [fluorescence artefact?] (active); (inhibition, at 15 µM) 95.4%.
On to `c1ccc2c(N3CCNCC3)cccc2c1`, for which the inhibition is -1.45% (inactive) (at 45 µM) and 2.78% (inhibition, at 15 µM).
Regarding `O=[N+]([O-])c1ccc(O[C@@H]2O[C@H](CO)[C@@H](O)[C@H](O)[C@H]2F)c([N+](=O)[O-])c1`, the inhibition (at 45 µM) is -0.11% (inactive) and the inhibition (inhibition, at 15 µM) is 6.88%.
